Assay outcomes (PubChem BioAssay)
Rows were chosen to be rich in hits. Some 7.8% of all compounds tested hit in one or more screens of this group.
Hedgehog inh: Sonic Hedgehog pathway inhibition; Shh-LIGHT2 Gli-luciferase reporter, 30 h; inhibition, % (concentration not given with the values); actives 2.1% (n = 22,000);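 active = mean inhibition across valid replicates above about 65%, limit read from the data; inconclusive = mean under the limit, yet half or more replicates past it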;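 also: pathway switched on by Shh-conditioned medium diluted 1 in 25 in low serum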
MITF inh: inhibitors of MITF; actives 0.28% (n = 37,000); TRPM1 promoter luciferase, luminescence, 24 h; inhibition, % (test concentration not listed); in the data active = inhibition above about 85%; inconclusive = no clear call, values can overlap the other calls; inactive = below about 68%;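 also: human melanocyte line stably carrying TRPM1 promoter luciferase reporter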
NOMO-1 viab: STK33 inhibitor candidate reducing NOMO-1 cell viability; NOMO-1 AML viability, CellTiter-Glo luminescence, 72 h; inhibition, % (no concentration beside the values); actives 7.5% (n = 37,000); in the data active = inhibition above about 80%; inconclusive = no clear call, values can overlap the other calls
PD-1 reversal: reversal of PD-1 mediated T-cell inhibition; primary human CD4 T cells, PD-L1 beads, CellTiter-Glo 96 h; activation, % (no concentration beside the values); 29,000 tested, under 10 active; AID 2316; call rule not given here;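 also: 0% = median vehicle wells and 100% = positive control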
* hit, by the source's call; u = inconclusive; x = not tested or not shown.

SMILES | Hedgehog inh | MITF inh | NOMO-1 viab | PD-1 reversal
CC1CCC(C(C)C)C(N(Cc2ccccc2)C(=O)c2cccs2)C1 (configuration not stated) | 4.5 | 9.8 | u | -1.1
O=C(CCc1nc(-c2ccccc2F)no1)Nc1ccccc1[N+](=O)[O-] | x | -21.4 | -9.3 | x
COC(=O)c1ccc(NC(=O)CSC(=S)N2CCOCC2)cc1 | 67.9* | 6.5 | 16.2 | 3.8
C[C@@H]1CN([C@H](C)CO)C(=O)c2cccc(NS(=O)(=O)c3ccc(Cl)cc3)c2O[C@H]1CN(C)Cc1ccc(C(=O)Nc2ccccc2N)cc1 | x | 11.8 | 66.7 | -1.0
Cc1ccc(S(=O)(=O)Nc2ccc3c(c2)CC(=O)N([C@H](C)CO)C[C@@H](C)[C@H](CN(C)Cc2ccccc2)O3)cc1 | 22.6 | 1.2 | 4.9 | 1.5
CCc1nc(SCS(=O)(=O)c2ccc(C)cc2)c(C#N)c2c1CCCC2 | -4.2 | -0.4 | -4.8 | -0.9
COC(=O)C1=CN(C(CC(C)C)C(=O)OC)C=C(C(=O)OC)C1c1ccc(Br)cc1 (configuration not stated) | 25.4 | -4.6 | 50.5 | -1.8
CC(O)c1nc2ccccc2n1CCCOc1ccc(Cl)cc1 (configuration not stated) | x | 3.6 | 46.0 | -1.4
C[C@@H]1CN([C@H](C)CO)C(=O)c2cccc(NS(=O)(=O)c3cccs3)c2O[C@@H]1CN(C)Cc1ccc(C(=O)Nc2ccccc2N)cc1 | x | 29.3 | 138.0* | -0.6
COc1ccc(C(NC(C)=O)c2ccc3cccnc3c2O)cc1OC (configuration not stated) | x | 68.6 | 106.9* | -10.8
C[C@@H]1CN([C@@H](C)CO)C(=O)c2cccc(NC(=O)Nc3ccc(C(F)(F)F)cc3)c2O[C@H]1CN(C)C(=O)Nc1ccc(C(F)(F)F)cc1 | -7.0 | 60.2 | 104.9* | x
Cc1ccc(C(=O)c2oc3ccccc3c2NC(=O)c2cc3ccccc3oc2=O)cc1F | x | -12.7 | 112.2* | -1.8
CN1C(=O)C(C(=O)NC(C)(C)C)C2CC1(C)Oc1ccccc12 (configuration not stated) | -32.5 | 14.8 | -4.0 | 1.5
COC(=O)COc1cccc(NC(=O)c2ccc(Cl)c(Cl)c2)c1 | x | 4.4 | 108.4* | -0.3
C=C1CC[C@@H](O)[C@]2(C)C[C@H]3OC(=O)C(=C)[C@H]3CC12 (some centres not stated) | 29.9 | 37.7 | 104.3* | -5.7
NC(=O)CSc1nc2ccccc2[nH]1 | x | 1.4 | 16.0 | x
Cc1csc2sc(-c3ccnc(SCC(=O)c4ccccc4)n3)c(C)c12 | 70.3* | -24.0 | 0.8 | 0.0
C[C@@H]1CN([C@H](C)CO)C(=O)c2cc(NC(=O)Nc3ccc(C(F)(F)F)cc3)ccc2O[C@@H]1CN(C)C(=O)Nc1ccc(F)cc1 | 18.5 | 40.3 | 83.7* | -3.7
Cc1noc(C)c1S(=O)(=O)Nc1ccc2c(c1)CC(=O)N([C@@H](C)CO)C[C@H](C)[C@H](CN(C)C(=O)Nc1ccc(C(F)(F)F)cc1)O2 | 65.6* | 2.1 | -1.4 | x
Cc1ccc(S(=O)(=O)Nc2ccc3c(c2)CC(=O)N([C@H](C)CO)C[C@@H](C)[C@@H](CN(C)Cc2ccc(Oc4ccccc4)cc2)O3)cc1 | 34.9 | -0.4 | 115.0* | -1.0
C[C@H]1CN([C@@H](C)CO)C(=O)Cc2cc(NC(=O)CCCN(C)C)ccc2O[C@H]1CN(C)Cc1ccc(Oc2ccccc2)cc1 | -8.6 | -5.3 | -15.2 | x
C[C@H]1CN([C@@H](C)CO)C(=O)c2cc(NC(=O)Nc3ccc(F)cc3)ccc2O[C@@H]1CN(C)Cc1ccc(Cl)c(Cl)c1 | -12.6 | 10.2 | 21.8 | 0.5
CC(=O)N(CN1C(=O)c2ccccc2C1=O)c1ccccc1C | 25.7 | 5.3 | 9.1 | -0.1
Cn1c(=S)[nH]c2sc3c(c2c1=O)CCC(C(C)(C)C)C3 (configuration not stated) | -27.5 | -16.7 | 123.2* | -5.0
CCCN1C(=O)C(O)(CC(=O)c2ccc(OC)c([N+](=O)[O-])c2)c2ccccc21 (configuration not stated) | x | 6.7 | 117.9* | x
SMILES | Hedgehog inh | MITF inh | NOMO-1 viab | PD-1 reversal
C[C@@H]1CN([C@@H](C)CO)C(=O)c2cc(NC(=O)Nc3ccc(F)cc3)ccc2O[C@H]1CN(C)Cc1ccc(-c2ccccc2)cc1 | -32.8 | 13.1 | 128.3* | x
Cc1ccc(OCC(=O)Nc2cccc(-c3nc4ccccc4[nH]3)c2)cc1 | x | -66.1 | 7.2 | 0.4
COC(=O)COc1cccc(NC(=O)c2ccccc2)c1 | x | 5.5 | 121.7* | -1.6
Cc1sc(NC(=O)c2cc(-c3cccnc3)nc3ccccc23)c(C(=O)NC2CCCCC2)c1C | x | 9.4 | 97.9* | x
O=c1oc(-c2cccc(Cl)c2)nc2c1cnn2-c1ccccc1 | -8.3 | -7.1 | 115.0* | -1.5
COC(=O)COc1ccc(NC(=O)c2ccc(NC(C)=O)cc2)cc1 | x | -8.3 | 118.5* | -5.4
